Assay outcomes: PubChem BioAssay, National Center for Advancing Translational Sciences (NCATS)
Rows were chosen to be rich in hits. Some 11% of all compounds tested hit in one or more screens of this group.
IL1B secr inh: inhibitors of inflammasome signaling (IL-1 beta secretion) | THP-1 LPS/ATP IL-1B secretion, AlphaLISA, 16 h; hits give low values | activity change, % at 57.5 µM | AID 743279 | hit rate 4.7% among 360,000; in the data active = activity change below about -50%; inconclusive = mostly about -30% to -49%
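Secreted IL-1B measured by AlphaLISA bead assay after 16 h compound exposure of THP-1 cells; compounds (final up to 57.5 uM) added 1 h before LPS (250 ng/mL) and ATP (1.25 mM) stimulation; lower signal means less secretion.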
MCF10A rerep: inducers of DNA re-replication in MCF 10A breast cells; Potency, µM (doses to about 46.1 µM), most hits filed as activators; hit rate 2.9% among 350,000; AID 624296; MCF 10A DNA re-replication, Hoechst nuclear intensity, 48 h; note: nearly all actives have a fitted effect of over 50% in size
SW480 rerep: DNA re-replication induction in SW480 cells | SW480 DNA re-replication, Hoechst DNA content imaging, 48 h | Potency, µM (highest dose often 46.1 µM), hits mostly activators | hit rate 1.8% among 340,000 | AID 624297; note: nearly all actives have a fitted effect of over 55% in size
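Quantitative HTS format with DMSO vehicle controls; 48 hr drug incubation at 37 C, then 40 min Hoechst staining and scanning imager measurement at 405 nm excitation.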
RORgamma inh: ROR gamma (mouse) transcription inhibition; Drosophila S2 Gal4-RORgamma UAS-luciferase reporter, 20 h; Potency, µM (highest dose often 53.6 µM), actives largely listed as inhibitors; hit rate 5.4% among 310,000; AID 2551; note: nearly all actives have a fitted effect of over 60% in size
Target sequence (P51450 whole entry, looked up, the tested form may be a part): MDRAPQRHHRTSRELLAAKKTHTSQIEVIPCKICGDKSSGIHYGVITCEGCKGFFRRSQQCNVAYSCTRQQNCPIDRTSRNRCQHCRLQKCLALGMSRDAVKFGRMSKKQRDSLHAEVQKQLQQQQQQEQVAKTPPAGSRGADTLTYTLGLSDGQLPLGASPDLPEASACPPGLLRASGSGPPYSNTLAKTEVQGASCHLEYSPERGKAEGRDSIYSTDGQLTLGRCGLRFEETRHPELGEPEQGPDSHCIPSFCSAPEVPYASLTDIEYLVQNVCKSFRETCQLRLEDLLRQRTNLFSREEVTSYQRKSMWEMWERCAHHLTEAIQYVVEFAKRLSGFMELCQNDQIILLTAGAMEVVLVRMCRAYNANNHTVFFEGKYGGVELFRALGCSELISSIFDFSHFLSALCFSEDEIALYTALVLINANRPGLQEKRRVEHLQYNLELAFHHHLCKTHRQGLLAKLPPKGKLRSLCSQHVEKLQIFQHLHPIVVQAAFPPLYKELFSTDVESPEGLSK
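Luminescence from a UAS-regulated Photinus luciferase reporter in stably transfected Drosophila Schneider cells is measured; decreased signal marks ROR gamma inhibition. Fusion expression is induced by 700 uM copper sulfate for 20 hr.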
VP16 counter: counter-screen for ROR gamma inhibitors: Gal4-VP16 reporter. Drosophila S2 Gal4-VP16 UAS-luciferase, luminescence, 20 h. hit rate 3.5% among 310,000. Potency, µM (doses to about 53.6 µM), usual class: inhibitors;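 note: Gal4-VP16 expression switched on by copper sulfate through the metallothionein promoter; nearly all actives have a fitted effect of over 50% in size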
Hits are given with their value; ! = not active in a repeat; [ ] = dose if it differs, or a comment. Unless noted, calls come from the whole dose curve; as a rule, active = well fitted curve in the direction sought with a large enough effect; inconclusive = small, poorly fitted or top-dose-only effect, or another doubt; inactive = no such curve, though single readings can be large; an effect the other way counts as inactive or inconclusive.

COc1cccc(CNCCc2ccccc2)c1OC was read as IL1B secr inh inactive, MCF10A rerep inactive, SW480 rerep inactive, RORgamma inh inactive and VP16 counter inactive.
Screening Cc1ccc(S(=O)(=O)NP(=O)(Oc2ccccc2)Oc2ccccc2)cc1 returned IL1B secr inh inactive, MCF10A rerep inactive, SW480 rerep inactive, RORgamma inh inactive and VP16 counter inactive.
Screening O=C1Nc2ccc(Cl)cc2C(c2ccccc2Cl)=NC1O (centres undefined) returned MCF10A rerep inactive, SW480 rerep inactive, RORgamma inh inactive and VP16 counter inactive.
C=CC(C)=O was read as RORgamma inh inactive and VP16 counter inactive.
`COC(=O)C1=C(c2ccc(OC(F)(F)F)cc2)C[C@@H]2CC[C@H]1N2C(=O)NCCNC(C)=O` gave IL1B secr inh inactive, MCF10A rerep inactive and SW480 rerep inactive.
Screening CC(C)c1cccc(O)c(=O)c1 returned IL1B secr inh inactive, MCF10A rerep inactive, SW480 rerep inactive, RORgamma inh 2µM and VP16 counter 2.8µM!.
`CCc1ccc(N2C(=O)NC(=O)/C(=C/c3cccn3CCOc3ccc(C)cc3)C2=O)cc1` gave IL1B secr inh inactive, MCF10A rerep 21µM, SW480 rerep inconclusive, RORgamma inh inconclusive and VP16 counter inconclusive.
COc1ccc(CCNC(=O)c2c(N)n(CCN3CCOCC3)c3nc4ccccc4nc23)cc1OC was read as IL1B secr inh inconclusive, MCF10A rerep inactive, SW480 rerep inactive, RORgamma inh inactive and VP16 counter inactive.
N=C1c2ccccc2CN1NC(=O)c1ccc(Br)cc1 was read as IL1B secr inh -102, MCF10A rerep inconclusive, SW480 rerep inactive, RORgamma inh inactive and VP16 counter inactive.
COC(=O)[C@@H](Cc1ccccc1)N(Cc1ccccc1)S(=O)(=O)N(Cc1ccccc1)[C@H](Cc1ccccc1)C(=O)OC was read as IL1B secr inh inactive, MCF10A rerep inconclusive and SW480 rerep inactive[9.22 µM].
For S=c1[nH]nc(-c2ccco2)n1-c1cccc2ccccc12 the results were IL1B secr inh inactive, MCF10A rerep inactive, SW480 rerep inactive, RORgamma inh 7.94µM and VP16 counter 12.6µM.
For ClC1=C(Cl)C2(Cl)C3C4CC(C5OC45)C3C1(Cl)C2(Cl)Cl (centres undefined) the results were MCF10A rerep inactive, SW480 rerep inactive, RORgamma inh inactive and VP16 counter inactive.
COc1ccc(N2C(=O)/C(=C/c3cccs3)C(=O)NC2=S)cc1 was read as IL1B secr inh inactive, MCF10A rerep inconclusive, SW480 rerep inconclusive, RORgamma inh inactive and VP16 counter inactive.
COC(=O)C1=C(c2ccc(Cl)c(C(F)(F)F)c2)C[C@@H]2CC[C@H]1N2C(=O)NCCOc1ccccc1Cl was read as IL1B secr inh -82, MCF10A rerep inconclusive and SW480 rerep inactive.
`Cc1ccc(S(=O)(=O)N2CC2(C)CCl)cc1` (centres undefined) gave IL1B secr inh -68.7, MCF10A rerep inconclusive, SW480 rerep inconclusive, RORgamma inh inactive and VP16 counter inactive.
`CC(C)NCC(O)c1ccccc1Cl` (centres undefined) gave MCF10A rerep inactive, SW480 rerep inactive, RORgamma inh inactive and VP16 counter inactive.
COc1ccc(N2C(=O)/C(=C/C=C/c3ccccc3[N+](=O)[O-])C(=O)NC2=S)cc1 was read as IL1B secr inh -101.6, MCF10A rerep inconclusive, SW480 rerep inactive, RORgamma inh inactive and VP16 counter inactive.
For S=C(Nc1ccccc1)N1CCN(c2ccccn2)CC1 the results were IL1B secr inh inactive, MCF10A rerep inactive, SW480 rerep inactive, RORgamma inh inconclusive and VP16 counter inactive.
`O=C(NN=Cc1ccc(N(CCCl)CCCl)cc1)c1cc(=O)[nH]c(=O)[nH]1` gave IL1B secr inh inactive, MCF10A rerep inconclusive and SW480 rerep 7.3µM.
For CC1OC(OC2CC(O)C3(CO)C4C(O)CC5(C)C(C6=CC(=O)OC6)CCC5(O)C4CCC3(O)C2)C(O)C(O)C1O (centres undefined) the results were IL1B secr inh -91.5, MCF10A rerep inconclusive and SW480 rerep 6.51µM.
Cc1cccc(N2CCN(C(=O)CCNS(=O)(=O)c3ccc4c(c3)oc(=O)n4C)CC2)c1C was read as IL1B secr inh -67.3, MCF10A rerep inconclusive, SW480 rerep inconclusive, RORgamma inh inactive and VP16 counter inactive.
Cc1[nH]c2ccc(OC(F)(F)F)cc2c1CCNCc1cccc([N+](=O)[O-])c1 was read as IL1B secr inh -95, MCF10A rerep inconclusive, SW480 rerep inconclusive, RORgamma inh inactive and VP16 counter inactive.
Screening c1ccc2c(N3CCNCC3)nsc2c1 returned IL1B secr inh -54, MCF10A rerep inconclusive, SW480 rerep inconclusive, RORgamma inh inactive and VP16 counter inactive.
CCCCCSc1cc(OC)c(CCNC)cc1OC was read as IL1B secr inh inactive, MCF10A rerep inactive, SW480 rerep inconclusive, RORgamma inh inactive and VP16 counter inactive.
`Nn1c(Cc2cccc3ccccc23)n[nH]c1=S` gave IL1B secr inh inactive, MCF10A rerep inactive, SW480 rerep inactive, RORgamma inh inconclusive and VP16 counter inactive.
For O=C1N[C@@H](Cc2ccccc2)C(=O)N2[C@H]3Nc4ccccc4[C@@]3([C@]34C[C@H]5C(=O)N[C@@H](Cc6ccccc6)C(=O)N5[C@H]3Nc3ccccc34)C[C@@H]12 the results were IL1B secr inh inactive, MCF10A rerep inconclusive and SW480 rerep inactive.
Screening CCc1ccc(N2C(=O)NC(=O)/C(=C/c3cccn3CCOc3ccc(C(C)CC)cc3)C2=O)cc1 (centres undefined) returned IL1B secr inh inactive, MCF10A rerep 13µM, SW480 rerep 13µM, RORgamma inh 0.79µM and VP16 counter inconclusive.
For CN1CCN(c2nc(Cl)ncc2F)CC1 the results were IL1B secr inh inactive, MCF10A rerep inactive, SW480 rerep inactive[1.84 µM], RORgamma inh inactive and VP16 counter inactive.
`COc1cc2c(cc1OC)[C@@H]1C(=O)c3ccc4oc(C(C)C)cc4c3OC1CO2` (some centres undefined) gave RORgamma inh 5µM and VP16 counter 0.32µM.
Cc1ccccc1CN1Cc2cnnn2-c2ccccc2C1C#N (centres undefined) was read as IL1B secr inh -102.4, MCF10A rerep 6.51µM and SW480 rerep inconclusive.
`CCOC(=O)[C@]12Cc3cc(OC)ccc3[C@H]1N(Cc1ccccc1)C(=O)c1ccccc12` gave IL1B secr inh inactive, MCF10A rerep inactive and SW480 rerep inactive.
`CC(C)[C@@H]1CN[C@H](C(=O)O)[C@@H]1CC(=O)O` gave RORgamma inh inactive and VP16 counter inactive.
Screening CC/C=C\C/C=C\C/C=C\C/C=C\C/C=C\CCCC(N)=O returned RORgamma inh inactive and VP16 counter inactive.
Screening O=C(NN=Cc1ccc(N(CCCl)CCCl)cc1)C(=O)c1c[nH]c2ccccc12 returned IL1B secr inh inactive, MCF10A rerep 16µM and SW480 rerep inconclusive.
Cc1ccc2c(c1)C1CN(C)CCC1N2C(=O)c1ccccc1NS(=O)(=O)c1cccc(C(F)(F)F)c1 (centres undefined) was read as IL1B secr inh inactive, MCF10A rerep inconclusive, SW480 rerep inactive, RORgamma inh inactive and VP16 counter inactive.
For O=Cc1ccc(Cl)cc1Cl the results were RORgamma inh inactive and VP16 counter inactive.
